Sampled rows, rich in hits. Any-hit rate of the full collection: about 12%.
G9a block: inhibitors of human histone lysine methyltransferase G9a; hit rate 8.8% among 350,000; Potency, µM (series often up to 102 µM), inactives show at the top dose activity, negative = inhibition, hits mostly inhibitors; G9a H3K9 monomethylation, AlphaScreen, 2 h; Q96KQ7; note: % is set by controls: 0 for no effect and ±100 for the full control effect; nearly all actives have a fitted effect of over 75% in size
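Readings reflect AlphaScreen signal from monomethyl-H3K9 antibody detection. HMT at 20 nM; substrate b-H3K9 500 nM; cofactor SAM 20 uM; 2 h RT reaction; compounds tested as titrations in qHTS with 15 min preincubation.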
BAZ2B block: blocks human BAZ2B; Q9UIF8; AlphaScreen BAZ2B-H3K14Ac peptide displacement; Potency, µM (top dose mostly 114 µM), for the others: at the highest dose activity change, negative = inhibition, actives largely listed as inhibitors; hit rate 4.4% among 360,000; note: % is set by controls: 0 for no effect and ±100 for the full control effect; nearly all actives have a fitted effect of over 60% in size
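Inhibition is scored as reduced AlphaScreen emission. The BAZ2B/b-H3(5-23)K14Ac complex (50 nM each) in PBS pH 7.4, 0.01% Tween-20 meets compound (up to 110 uM) for 30 min at RT before bead addition.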
PLK1 PBD block: PLK1 (human) polo-box domain binding inhibition; P53350; Plk1 PBD binding of FITC phosphopeptide, fluorescence polarization; Potency, µM, for inactives: max response, negative = inhibition, most hits filed as inhibitors; hit rate 2.8% among 360,000; note: series mostly up to about 57 µM; % is set by controls: 0 for no effect and ±100 for the full control effect; nearly all actives have a fitted effect of over 65% in size
HP1b chromo inh: blocks HP1-beta chromodomain binding to methylated histone tails. P83916. AlphaScreen HP1-beta / biotin-H3K9me3 peptide binding. Potency, µM (highest dose often 114 µM), for inactives: at the highest dose activity change, negative = inhibition, most hits filed as inhibitors. hit rate 0.56% among 390,000. AID 540317; note: nearly all actives have a fitted effect of over 70% in size
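HP1-beta protein (50 nM final) preincubated 30 min at room temperature with biotinylated H3(1-18)K9me3 peptide (50 nM) in PBS pH 7.4, 0.01% Tween-20, then compound added for 30 min. AlphaScreen streptavidin donor/nickel chelate acceptor beads (10 ug/mL final), 30 min dark, luminescence read.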
JMJD2A Tudor inh: inhibitors of human JMJD2A Tudor domain | AID 504339 | hit rate 4.4% among 390,000 | O75164 | AlphaScreen JMJD2A-Tudor / H3K4me3 peptide binding | Potency, µM (highest dose often 114 µM), for the others: at the highest dose activity change, negative = inhibition, hits mostly inhibitors; note: % is set by controls: 0 for no effect and ±100 for the full control effect; nearly all actives have a fitted effect of over 50% in size
Sfp inh: blocks B. subtilis Sfp PPTase activity. Q9F4F7. Biochemical Sfp PPTase activity, qHTS. Potency, µM, for the others: largest response in the series, negative = inhibition, hits mostly inhibitors. hit rate 3.5% among 310,000. AID 1490;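 note: the enzyme is Sfp with the accession as filed and its product quenches rhodamine fluorescence; 0% = enzyme reaction without inhibitor and -100% = no enzyme wells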
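Sfp 15 nM + cpd, 15 min RT; start w/ rhodamine-CoA 5 uM, BHQ-2-YbbR 12.5 uM (final); 50 mM Hepes pH 7.6, 10 mM MgCl2, 0.01% NP-40, 0.01% BSA; read 525/598 nm at 0 and 30 min.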
Numbers without * were called inactive; ? = inconclusive; . = no result shown; ! = repeats disagree; [ ] = remark or other dose. Calls come from the whole dose curve; as a rule, active = well fitted curve in the direction sought with a large enough effect; inconclusive = small, poorly fitted or top-dose-only effect, or another doubt; inactive = no such curve, though single readings can be large; an effect the other way counts as inactive or inconclusive. Potency is the fitted concentration of half-maximal effect.

SMILES	G9a block	BAZ2B block	PLK1 PBD block	HP1b chromo inh	JMJD2A Tudor inh	Sfp inh
CCOc1ccc2nc(N3C(=O)C(O)=C(C(=O)c4ccco4)C3c3ccco3)sc2c1 (stereo unspecified)	?	50.1µM*	?	-16.7%	39.8µM*	.
CCc1ccc(NC(=O)c2ccc3c(O)c(S(=O)(=O)c4ccccc4)c(=O)[nH]c3c2)cc1	-16.3%[59 µM]	-20.6%	.	32.1%	-22.0%	.
COc1ccc(C(=O)/C=C2/C(=O)Nc3ccccc32)c(OC)c1	-40.9%[12.7 µM]	?	?	-33.2%	-22.3%	56.2µM*
COc1cc(OC)c2c(c1C(CCN1CCCC1)c1ccc(N(C)C)cc1)OC(=O)CC2c1ccc(N(C)C)cc1 (stereo unspecified)	.	.	.	?	15.8µM*	-16.3%
Cc1cc(C)n2nc(SCc3nnc(-c4ccc(F)cc4)o3)nc2n1	31.6µM*	-18.4%	.	.	.	-15.8%
Cc1ccc(N2C(=O)CCC2=O)c(C)c1	.	.	-3.9%	16.7%	-7.2%	.
C/C(=N\Nc1ccccc1[N+](=O)[O-])c1ccccc1O	17.8µM*	2.51µM*	-3.7%	?	2.82µM*	12.7%
Cc1ccccc1-n1c([C@@H]2C[C@H]2c2ccccc2)n[nH]c1=S	.	-16.4%	-10.6%	8.7%	44.7µM*	-4.2%
COc1cc2c3nnc(-c4ccc(F)cc4)c-3cn(Cc3cccc(F)c3)c2cc1OC	44.7µM*	.	?	-32.4%	?	44.7µM*
COc1ccc(C(=O)/C=C2/C(=O)Nc3ccccc32)cc1	-12.3%	-4.9%	-13.3%	40.3%	-16.0%	-0.7%
COc1ccc(OC)c(S(=O)(=O)N2CC=C(c3c(C)n(CC(=O)N4CCCC4)c4ccccc34)CC2)c1	?	?	.	19.4%	-28.5%	.
CCOc1c(C=C(C#N)C#N)c2ccccc2n1CC	10µM*	-38.6%	-3.7%	20.7%	?	50.1µM*
CC(C)OC(=O)c1cn(Cc2c(F)cccc2F)c2sc(-c3ccc(NC(=O)C(C)C)cc3)c(CN(C)Cc3ccccc3)c2c1=O	.	.	.	.	.	-3.8%
Cc1ccc(S(=O)(=O)/N=C2/NC(=O)/C(=C/c3ccncc3)S2)cc1	?	-10.8%	.	.	.	1.3%
CC1CC(C)CN(C(=O)COC(=O)c2ccc3ccccc3n2)C1 (stereo unspecified)	21.7%[2.33 µM]	29.8%	0.5%	15.4%	-8.5%	.
COc1ccc(OC2C=CC(c3ccccc3)OC2CO)cc1 (stereo unspecified)	.	.	.	.	.	-29.8%
CCCNC(=O)c1cnc(Sc2ncc(C(F)(F)F)cc2Cl)n1C	17.8%	50.1µM*	1.2%	22.0%	-2.5%	15.5%
CCOc1ccc(NC(=O)c2nc(S(=O)(=O)Cc3ccccc3F)ncc2Cl)cc1	-38.8%[59 µM]	-2.2%	.	48.1%	-4.7%	.
Cc1[nH]c2ccccc2c1C(c1ccncc1)N1CCC(C)CC1 (stereo unspecified)	28.2µM*	-10.8%	?	-12.3%	?	-4.2%
O=C(CSc1ncn[nH]1)Nc1cc(S(=O)(=O)N2CCCC2)ccc1Cl	?	.	29.9µM*	18.4%	-17.5%	-13.0%
CC1(C)C2CCC1(C)C(OC(=O)CC(=O)O)C2 (stereo unspecified)	5.9%	8.5%	-4.7%	31.8%	17.2%	15.0%
CC(C(=O)Nc1ccc2c(c1)OCO2)N(c1ccc(Cl)cc1)S(C)(=O)=O (stereo unspecified)	-39.3%[12.7 µM]	17.7%	-7.1%	29.3%	-27.6%	-8.4%
O=C(Cn1nnc2ccccc21)c1ccccc1	?	6.2%	-5.0%	23.9%	-2.1%	15.9%
Cc1ccc(Cn2nc(C)c(C(=O)NCC(c3cccs3)N3CCOCC3)c2Cl)cc1 (stereo unspecified)	3.4%[59 µM]	-5.3%	-0.1%	40.0%	-11.0%	.
CCSc1cnc(-c2ccccc2)n1CC	50.1µM*	?	3.6%	8.7%	-31.3%	15.4%
SMILES	G9a block	BAZ2B block	PLK1 PBD block	HP1b chromo inh	JMJD2A Tudor inh	Sfp inh
COc1cccc(=O)c2c(C)n(CC(=O)c3ccccc3)c(C)c12	?	?	-11.0%	-5.1%	-34.5%	44.7µM*
Cc1cccc(Nc2nc(N)nc(CN3CCN(Cc4ccc5c(c4)OCO5)CC3)n2)c1	3.1%[59 µM]	?	-12.1%	-7.3%	50.1µM*	3.3%
COc1ccc(/C=C2\SC(=O)N(CC(=O)Nc3cccnc3)C2=O)cc1OC	?	-16.2%	-16.1%	61.5%	-17.3%	44.7µM*
COc1cc(C(CC(=O)Nc2cc(C)ccn2)N2Cc3ccccc3C2=O)cc(OC)c1OC (stereo unspecified)	16.3%	10.0%	1.7%	21.1%	3.7%	16.6%
N#C/C(=C/c1ccc(-c2cc(C(=O)O)cc(C(=O)O)c2)o1)c1nc2ccccc2s1	11.2µM*	56.2µM*	.	.	.	56.2µM*
Cn1c(-c2nc(-c3ccccc3)cs2)nc2ccccc21	.	.	.	.	.	44.7µM*
COc1ccccc1Nc1nc(-c2ccccc2)c(CC(=O)O)s1	?	-25.0%	.	23.9%	-13.8%	.
CCCc1cc(=O)oc2c(CN3CCCC3)c(O)ccc12	22.2%	3.9%	-0.5%	35.4%	5.0%	3.0%
COCCN=C1NC(=O)C(CC(=O)Nc2cccc(Cl)c2C)S1 (stereo unspecified)	50.1µM*	1.7%	-4.0%	28.3%	-12.1%	-9.4%
O=C(N/C(=C/c1cccc([N+](=O)[O-])c1)C(=O)N1CCCCCC1)c1cccs1	?	-10.8%	-1.9%	2.2%	?	-22.4%
COc1cccc(CNCCSc2nnnn2C)c1OCc1ccc(Cl)cc1	1.7%[59 µM]	-24.4%	.	21.6%	-1.9%	.
CNc1ncnc(Sc2nc(N)nc3nc[nH]c23)c1[N+](=O)[O-]	.	.	?	27.7%	31.6µM*	.
COC(=O)c1c(NC(=O)COc2ccc(Cl)cc2)sc2c1CC(C)(C)NC2(C)C	.	?	-13.8%	1.7%	?	56.2µM*
CCOc1ccc(NC(=O)c2ccc(NC(=O)Cc3n[nH]c(=O)c4ccccc34)cc2)cc1	56.2µM*	-13.6%	-5.0%	20.3%	1.4%	-2.5%
COc1cc(NS(=O)(=O)c2ccc(N/C=C\C(=O)c3ccc(F)cc3)cc2)nc(OC)n1	?	3.4%	-24.7%	17.7%	-18.9%	-20.0%
Cc1ccc(CNC(=O)Cn2cc(S(=O)(=O)Cc3ccccc3F)c3ccccc32)cc1	14.0%[59 µM]	-18.2%	.	23.5%	-6.9%	.
CSc1nnc(-c2cccn(Cc3cccc(Cl)c3)c2=O)o1	29.9%	-6.8%	-5.8%	50.3%	2.1%	12.4%
CCN(CC)c1ccc(S(=O)(=O)N2CCOCC2)cc1NC(=O)CNCc1ccccc1	?	50.1µM*	-9.6%	?	89.1µM*	35.5µM*
S=C1Nc2ccccc2Sc2ccc(Cl)cc21	?	-18.6%	23.8µM*	-7.1%	-13.0%	?
CSc1nc(Cl)cc(N(CCO)CCO)n1	103.5%[59 µM]	-26.8%[57.1 µM]	?	-8.4%	-14.4%[11.4 µM]	24.7%
Nc1ccc(N=Nc2ccccc2O)c(N)c1	.	.	-3.5%	?	35.5µM*	.
Cc1c(C(O)CN2CCN(Cc3ccc4c(c3)OCO4)CC2)c2ccccc2n1C (stereo unspecified)	?	?	-13.6%	-38.0%	56.2µM*	1.2%
CC(C)(C)NC(=O)CN(C(=O)c1snc(C(=O)NC2CCCCC2)c1N)c1ccc(F)cc1	20.8%	3.3%	-12.0%	119.9%	-7.0%	23.3%

From PubChem
